Results from PubChem BioAssay AID727 (The Scripps Research Institute Molecular Screening Center, 2007).
The campaign covered roughly 97,000 compounds. About 810 (0.84%) were called active. This is one part of a sample in which actives are shown more often than they occur. No stated cut-off is given here; in the data, active means inhibition above about 19%; inactive means the rest.

target: Focal adhesion kinase 1 (Homo sapiens) (UniProt Q05397); assay: FAK kinase inhibitors, primary screen, biochemical (AID 727); settings: biochemical FAK kinase activity assay; stronger effect = higher value;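 tested at 7 µM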;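 further: 0% = DMSO and 100% = reference compound high control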
Sequence (Q05397 whole entry, looked up): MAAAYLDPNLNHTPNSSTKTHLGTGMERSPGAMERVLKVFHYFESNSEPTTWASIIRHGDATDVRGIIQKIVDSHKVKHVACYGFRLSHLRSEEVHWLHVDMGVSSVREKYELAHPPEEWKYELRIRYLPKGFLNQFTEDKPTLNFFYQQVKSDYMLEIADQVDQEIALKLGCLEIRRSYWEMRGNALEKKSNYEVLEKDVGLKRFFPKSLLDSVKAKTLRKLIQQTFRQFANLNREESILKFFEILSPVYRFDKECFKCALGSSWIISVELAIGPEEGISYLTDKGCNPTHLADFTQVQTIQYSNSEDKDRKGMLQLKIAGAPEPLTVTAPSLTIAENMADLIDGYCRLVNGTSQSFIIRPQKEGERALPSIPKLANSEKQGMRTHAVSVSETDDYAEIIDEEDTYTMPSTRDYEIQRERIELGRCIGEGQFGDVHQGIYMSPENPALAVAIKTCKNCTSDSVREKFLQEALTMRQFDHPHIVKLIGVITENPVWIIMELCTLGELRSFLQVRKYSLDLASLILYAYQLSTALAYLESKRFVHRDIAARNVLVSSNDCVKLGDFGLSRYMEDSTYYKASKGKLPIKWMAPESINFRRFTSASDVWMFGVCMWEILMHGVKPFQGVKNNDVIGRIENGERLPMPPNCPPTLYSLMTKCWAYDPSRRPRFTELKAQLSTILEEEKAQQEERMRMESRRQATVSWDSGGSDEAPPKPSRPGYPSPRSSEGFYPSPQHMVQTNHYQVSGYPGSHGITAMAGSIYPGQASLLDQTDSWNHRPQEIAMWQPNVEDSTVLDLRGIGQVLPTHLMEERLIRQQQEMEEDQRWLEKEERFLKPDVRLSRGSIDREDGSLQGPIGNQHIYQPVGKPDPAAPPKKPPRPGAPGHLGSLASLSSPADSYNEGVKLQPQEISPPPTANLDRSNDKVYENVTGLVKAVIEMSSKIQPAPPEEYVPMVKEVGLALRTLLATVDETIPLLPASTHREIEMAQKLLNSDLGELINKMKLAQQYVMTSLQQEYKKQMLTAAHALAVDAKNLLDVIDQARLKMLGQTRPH

inhibition, inactive:
COc1ccc(N/N=C2/CCCCC2=O)cc1 -0.48%
S=c1[nH]nc(-c2ccco2)n1/N=C/c1ccc(Br)s1 15.6%
Cc1ccc(S(=O)(=O)/N=C(/Nc2ccccn2)c2ccc(Cl)cc2)cc1 -9%
OC(CN=c1sc2ccccc2n1CC(O)COc1ccccc1)COc1ccccc1 (stereo not drawn) 0.61%
CC(c1ccccn1)N(CCN(C)C)C(=S)Nc1ccccc1F (stereo not drawn) -1.18%
CCOC(=O)c1c(N)sc(C(C)=O)c1C -0.36%
CN(Cc1ccccc1)C(=O)COc1ccccc1 -1.65%
CCC(C)(C(=O)NC1CCCCC1)N(C)C(=O)c1ccc2c(c1)OCO2 (stereo not drawn) -1.51%
CCCNC(=S)N1CCC(NC(=O)C23CC4CC(CC(C4)C2)C3)CC1 0%
Cc1cccn2c(=O)c3cc(C#N)c(=O)n(CCCN4CCOCC4)c3nc12 2.6%
COC(=O)c1c(NC(=O)c2cccs2)sc2c1CCCC2 -3.96%
FC(F)(F)c1cccc(NC(=S)Nc2cccc(Cl)c2)c1 -0.91%
COC(=O)c1ccc(OCC(=O)NC(C)(C)C)cc1 -0.09%
C=CCNc1nc(N)c(C(=C(C#N)C#N)c2ccccc2)s1 9.82%
COc1ccccc1N(C)S(=O)(=O)c1ccc(C(=O)N2CCC(C(N)=O)CC2)cc1 -1.2%
C#CCN(N(C)c1ncc(C(F)(F)F)cc1Cl)S(=O)(=O)c1ccc2ccccc2c1 -0.5%
CCOC(=O)c1cc(NC(=O)c2ccc(Cl)cc2)c(=O)oc1-c1ccccc1 -2.61%
FC(F)(F)c1nnc2sc(-c3ccco3)nn12 -8.22%
CC(CNc1ccc([N+](=O)[O-])cc1)NC(=O)c1ccccc1Br (stereo not drawn) 1.61%
O=C(NC1CCN(C(=S)NCc2ccco2)CC1)c1ccc(F)cc1 2.16%
CCOC(=O)C1=C(CN2CCc3ccccc32)NC(=O)NC1c1cc(C)ccc1C (stereo not drawn) 4.94%
Cc1cc(NC(=O)Nc2ccccc2)n(-c2ccccc2)n1 -1.43%
Cc1cccc(NC(=O)Cn2cc(C(=O)c3ccco3)c3ccccc32)c1 -4.82%
Cc1c(NC(=O)CCCOc2ccccc2)cccc1[N+](=O)[O-] 5.03%
CCN1CCN(c2ccc([N+](=O)[O-])cc2C(=O)c2ccc(Cl)cc2)CC1 -2.69%
CC(C)(C)C(=O)c1cnc(Nc2ccccc2)s1 4.36%
Cc1cc(=O)oc(C)c1C(=O)N1CCCCC1 -3.95%
CCCC(C)C(=O)Nc1ccc(NC(C)=O)cc1 (stereo not drawn) 0.18%
Cc1cccc(N2CCN(C(=O)c3cnn4c(C(F)F)cc(-c5ccccc5)nc34)CC2)c1C 2.11%
Cc1ccc(SCC(=O)NC(=O)NCc2ccco2)c(C)c1 6.63%
O=C1CSC2=NCN(c3ccccc3)CN12 3.72%
O=c1c2c(nc3nc[nH]n13)CCC2 -0.92%
CCCc1ccc(OCc2ccc(C(=O)N/N=C/c3cccc([N+](=O)[O-])c3)o2)c(OC)c1 1.02%
c1ccc(CSc2nnc(-c3ccco3)n2Cc2ccccc2)cc1 -5.27%
Cc1ccccc1OC(=O)Cn1c(C(F)(F)F)nc2ccccc21 -3.25%
C=C(C)CNC(=S)/N=c1\scc(C)n1CC -6.21%
Cc1cccc(N(C(=O)Cc2cccs2)C(C(=O)NC2CCCC2)c2ccsc2)c1 (stereo not drawn) 2.56%
Cc1ccc(CN(N=Nc2nonc2N)c2nonc2N)c(C)c1 -1.18%
CS(=O)(=O)Nc1cccc(C2=NN(S(=O)(=O)c3ccccc3)C(c3cccs3)C2)c1 (stereo not drawn) 1.03%
CC(C)(C)C(=O)Cn1c(NCCO)nc2ccccc21 1.69%
CCCSc1nsc(N)n1 -4.41%
CC(=C1C(=O)c2ccccc2C1=O)N1CCN(c2ccccn2)CC1 -0.27%
CN(CCO)Cc1csc2ccc(Br)cc12 -0.2%
Cc1ccc(C(=O)N/C(=C/c2ccco2)C(=O)NCCc2c[nH]c3ccccc23)cc1C 4.25%
CN(CCc1ccccn1)S(=O)(=O)c1ccc2c3c(cccc13)C(=O)N2 -2.74%
CCOC(=O)c1c(NC(=O)CSc2nnc(C)c(=O)[nH]2)sc2c1CCC2 -5.37%
O=C(Cc1ncc(C(F)(F)F)cc1Cl)Nc1cccc(Br)c1 -7.54%
CCOc1ccc(N=Cc2c(O)n(-c3cccc(C)n3)c(=O)c3ccccc23)cc1 -4.03%
CC(=O)NS(=O)(=O)c1ccc(NC(=O)/C=C/c2ccccc2Cl)cc1 -4.73%
COc1cc(C2CC(=O)c3cnc(NC(C)=O)nc3C2)cc(OC)c1OC (stereo not drawn) 0.08%
O=C(Nc1cccc2ncccc12)c1ccc(-c2ccc(Cl)cc2Cl)o1 9.2%
Cn1c(SCC(=O)C(C)(C)C)nnc1-c1ccccn1 -1.08%
CN(C)CCNC(=O)Nc1cccc(Cl)c1Cl -0.62%
Cc1ccc2c(c1)N(CC(=O)N(Cc1ccccn1)Cc1ccco1)C(=O)C(C(C)C)O2 (stereo not drawn) 0.38%
CC1CCN(C(=O)c2cc3nc(C4CC4)cc(C(F)(F)F)n3n2)CC1 0.8%
CN(C)/C=C(\C#N)C(=O)c1cccnc1Oc1ccc(F)cc1F -5.85%
COc1cccc(C(=O)NNC(=O)c2ccccc2Br)c1 -3.7%
Cc1ccc(CNC(=O)COc2ccc(S(=O)(=O)NC(C)C)cc2)cc1 -1.67%
Cn1c2ccccc2n2c(=O)c(=O)n(CC(=O)c3ccc(F)cc3)nc12 -3.16%
CCOC(=O)CNC(=O)CSc1nnnn1-c1cc(C)ccc1C -0.99%
CCCCC(C(=O)OCC(=O)c1ccc(OC)cc1)N1C(=O)c2ccccc2C1=O (stereo not drawn) 0.79%
CCN(CC)S(=O)(=O)c1ccc(N(C)Cc2ccc(C(F)(F)F)cc2)nc1 -0.16%
O=C(c1ccccn1)c1ncc(C(F)(F)F)cc1Cl -4.84%
O=C(/C=C/c1ccco1)Nc1ccc(Oc2ccccc2)cc1 0.45%
Cc1cccc(Nc2ccccc2C(=O)NCc2ccco2)c1C -0.25%
O=C1CCN(C(=O)Nc2ccccc2)N1 -0.01%
CCCCNC(=O)C1CCCNC1=O (stereo not drawn) -0.32%
CCOc1ccc(NC(=O)CC2NCCNC2=O)cc1 (stereo not drawn) 0.06%
COc1nc(-c2ccc(Cl)cc2)ccc1-c1noc(-c2cccs2)n1 -0.49%
Cc1ccc(C(=O)OC2=CC(=O)CC(C)(C)C2)cc1 1.07%
Cc1c(NC(=O)c2cc(-c3ccc(Cl)s3)nc3ccccc23)c(=O)n(-c2ccccc2)n1C 2.95%
COc1ccc(C2CC(=O)Nc3sc(=N)c4c(N)c(C#N)c(N)nc4c32)cc1OC (stereo not drawn) -1.85%
O=C(Nc1ccc(F)c(Cl)c1)C1CCN(S(=O)(=O)c2cccnc2)CC1 5.16%
Cc1nn(CC(=O)Nc2ccc3c(c2)nc(CN2CCCCC2)n3C)c(=O)c2ccccc12 3.98%
O=[N+]([O-])c1cccc(-c2nnc3c4ccccc4c4ccccc4n23)c1 17.7%
CN(C)/C(CN1CCCCC1)=C1\N=C(c2ccccc2)OC1=O -3.3%
CC1Cc2ccccc2N1C(=O)c1cc2sccc2n1Cc1ccccc1 (stereo not drawn) -0.85%
COc1ccc(OC)c(N=Cc2c(O)[nH]c3ccccc23)c1 13.7%
Cc1nnc2sc(-c3ccco3)nn12 0.33%
CCn1c(SCc2ccc(C)cc2)nnc1-c1nn(-c2ccccc2)ccc1=O 3.11%
Cc1ccc(C(c2nnnn2CS(=O)(=O)c2ccc(C)cc2)N2CCC(C)CC2)cc1 (stereo not drawn) -7.49%
CN(CC(=O)Nc1cccc2c1CCCC2)S(=O)(=O)c1ccc(Cl)cc1 2.06%
COc1ccc(S(=O)(=O)N/N=C\c2ccc(OC)c(COc3ccc(C)cc3[N+](=O)[O-])c2)cc1 2.51%
N#CC1=C(N)N(c2ccccc2)C2=C(C(=O)CCC2)C1c1ccccc1 (stereo not drawn) 0.57%
CCNC(=O)c1sccc1-n1cccc1 -1.65%
COc1ccc(-c2[nH]nc(-c3ccccc3)c2-c2nc3ccccc3[nH]2)cc1 -5.4%

inhibition, active:
Cn1c(SCC(=O)N2CCCc3ccccc32)nc2ccccc2c1=O 37.7%
O=C(Nc1ccc(-n2ccnc2P(=O)(O)c2ccccc2)cc1)c1ccccc1Br 22.8%
Cn1cccc1C(=O)Nc1nccs1 25.5%
Cc1cc(C)nc(-n2nc(C)cc2NC(=O)c2ccc(Br)o2)n1 19.6%
Cc1cccn2c(=O)c3cc(C(=O)N4COCC4(C)C)n(C)c3nc12 25.2%
CCn1nnnc1SCC(=O)c1ccc(C)cc1C 21.8%
CCN(CC)S(=O)(=O)c1cc([N+](=O)[O-])ccc1NNC(=O)Nc1ccccc1 22.7%
CCCOc1ccc(NC(=O)C2CCCNC2=O)cc1 (stereo not drawn) 40.2%
CCc1ccc2nc3sc(C(=O)Nc4nnc(CC)s4)c(N)c3cc2c1 33.3%
COc1cc(N=Cc2c(O)[nH]c3ccccc23)cc(OC)c1OC 73.4%
CC(=NCc1ccco1)C1=C(O)c2ccccc2C1=O 27.9%
Clc1ccccc1CSc1nnc(-c2ccco2)c(-c2ccco2)n1 31.9%
